This is a sample that favours compounds with a hit; in the whole collection about 6.8% have one here.
SW480 rereplic: A quantitative high throughput screen for small molecules that induce DNA re-replication in SW480 colon adenocarcinoma cells; Potency, µM (titrated, usually from 46.1 µM), without a hit: top-dose re-replication activation, hits mostly activators; SW480 DNA re-replication, Hoechst DNA content imaging, 48 h; AID 624297, 2012; 1.8% of 340,000 active; also: % of control where 0% means no effect; nearly all actives have a fitted effect of over 55% in size
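Per well, 250 cells were exposed to pinned compound for 48 hr. Nuclear DNA was visualised with Hoechst (40 min, 37 C) and total object intensity recorded by fluorescence scanning.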
KB-V1 MDR tox: qHTS assay for MDR1-selective chemotherapeutics: Primary screen using the drug-selected MDR subline cells KB-V1 | KB-V1 MDR cells viability, CellTiter-Glo, 72 h | Potency, µM (series often up to 46.1 µM), usual class: cytotoxic | 3.4% of 400,000 active; also: % is scaled to controls: 0 for no effect and ±100 for the full control effect; nearly all actives have a fitted effect of over 60% in size
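Cells of the MDR subline KB-V1 are plated, dosed with compound at multiple concentrations, and incubated 72 h at 37 degrees C; CellTiter-Glo is then added and luminescence read after 10 min.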
MCF10A rerep: A quantitative high throughput screen for small molecules that induce DNA re-replication in MCF 10a normal breast cells. Potency, µM (highest dose often 46.1 µM), for inactives: top-dose activity, positive = re-replication, most hits filed as activators. MCF 10A DNA re-replication, Hoechst nuclear intensity, 48 h. 2.9% of 350,000 active; also: % of control where 0% means no effect; nearly all actives have a fitted effect of over 50% in size
PINK1 expr mod: A Quantitative High throughput Screen to Identify Chemical Modulators of PINK1 Expression. AID 624263, 2012. PINK1 immunofluorescence, high-content cytometry, 24 h. 0.2% of 410,000 active. Potency, µM (titrated, usually from 76.6 µM), for the others: at the highest dose activation (PINK1 increase), most hits filed as activators; active = well fitted activation curve with a large enough effect; inconclusive = small, poorly fitted or top-dose-only effect; cell line not stated here; also: % of control where 0% means no effect; nearly all actives have a fitted effect of over 65% in size
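Stable cell line treated 24 h with compounds at 5 concentrations (CCCP controls), then fixed and immunostained for PINK1 plus nuclear and cell stains; PINK1 immunofluorescence quantified by laser-scanning microplate cytometry.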
KB-3-1 tox: qHTS assay for MDR1-selective chemotherapeutics: Primary screen using the parental adenocarcinoma cell KB-3-1 | 1.4% of 400,000 active | Potency, µM (doses to about 46.1 µM), usual class: cytotoxic | KB-3-1 viability, CellTiter-Glo ATP luminescence, 72 h; also: % is scaled to controls: 0 for no effect and ±100 for the full control effect; nearly all actives have a fitted effect of over 60% in size
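72 h, 37 °C compound treatment of KB-3-1 parental cells; CellTiter-Glo added, 10 min, luminescence read. Data corrected against DMSO-only plates and normalized before curve fitting.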
PTAP TSG101 blk: qHTS Assay for Iinhibitors of HIV-1 Budding by Blocking the Interaction of PTAP/TSG101; 340,000 tested, under 10 active; Fluorescence polarization, FITC-PTAP peptide / Tsg101 binding; Potency, µM (series often up to 115 µM), without a hit: top-dose activity change, negative = inhibition, usual class: inhibitors; Tumor susceptibility gene 101 protein (Homo sapiens), Q99816; active = well fitted inhibition curve with a large enough effect in the main read-out, with a control signal flat, not every such curve was filed as active; inconclusive = small, poorly fitted or top-dose-only effect, or effect the other way, or a change in a side signal; inactive = no such curve, though single readings can be large or run the other way; also: % of control where 0% means no effect
Target sequence (Q99816 whole entry, looked up): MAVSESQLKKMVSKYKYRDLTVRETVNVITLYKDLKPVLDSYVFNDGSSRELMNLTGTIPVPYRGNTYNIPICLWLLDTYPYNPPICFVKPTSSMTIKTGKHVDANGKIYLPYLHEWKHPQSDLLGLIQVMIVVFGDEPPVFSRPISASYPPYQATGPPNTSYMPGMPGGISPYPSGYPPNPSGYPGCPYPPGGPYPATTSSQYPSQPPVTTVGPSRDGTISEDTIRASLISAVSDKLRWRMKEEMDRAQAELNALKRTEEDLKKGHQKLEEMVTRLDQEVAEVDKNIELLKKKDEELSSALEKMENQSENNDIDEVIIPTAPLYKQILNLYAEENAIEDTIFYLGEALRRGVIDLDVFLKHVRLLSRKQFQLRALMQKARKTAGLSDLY
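Compounds were pin-transferred onto Tsg101 binding domain (10 uM final) in HEPES pH 7.5 buffer, then FITC-PTAP peptide was added at 50 nM final. After 20 min at RT, polarization reported peptide displacement across a qHTS concentration series.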
Active calls of the source: *; i = inactive; ? = inconclusive; · = no result given; ! = not active in a repeat; [ ] = dose if it differs, or a comment. Unless noted, calls follow the shape of the dose curve; as a rule, active = well fitted curve in the direction sought with a large enough effect; inconclusive = small, poorly fitted or top-dose-only effect, or another doubt; inactive = no such curve, though single readings can be large; an effect the other way counts as inactive or inconclusive. Potency is read from the fitted curve at half-maximal effect.

SMILES | SW480 rereplic | KB-V1 MDR tox | MCF10A rerep | PINK1 expr mod | KB-3-1 tox | PTAP TSG101 blk
COc1ccc2c(C)nc(Nc3nc(C)c(C)c(=O)[nH]3)nc2c1 | 19% | 7.3µM* | 17% | -4% | 3.7µM* | 0%
Cc1c(C(=O)C(=O)N2c3ccccc3CC2C)c2ccccc2n1C (stereo not given) | ? | 21µM* | ? | 3% | 23µM* | -3%
Cc1ccc2c(c1)CN(C(=O)CC(c1ccccc1)c1ccco1)CC(C)O2 (stereo not given) | · | · | · | 0% | · | ·
Cc1ccc2oc(C(=O)Nc3c(C(=O)Nc4ccccc4)oc4ccccc34)cc(=O)c2c1 | · | i | · | 1% | i | ·
CNCCCOc1ccc(Cl)cc1C(C)(C)C | ? | ? | ? | -1% | ? | 2%
CCOC(=O)C(=NC(C)(C)C)NNc1cc(Cl)ccc1Cl | -1% | i | ? | 14% | i | -1%
COc1cccc(C(=O)NCC2Cc3cccc(-c4ncccn4)c3O2)c1OC (stereo not given) | · | · | · | 1% | · | ·
CC(CCc1ccccc1)NC(=O)COc1ccc(S(=O)(=O)N2CCOCC2)cc1[N+](=O)[O-] (stereo not given) | 11% | 21µM* | 19% | 1% | i | -1%
Fc1cccc(CN2CCN3CCCC3C2C2CCCCC2)c1 (stereo not given) | 7% | i | -1% | 6% | i | -8%
COc1ccc(N(CC(=O)NCCSCc2ccccc2C)S(=O)(=O)c2ccccc2)cc1 | 13% | 15µM* | ? | 1% | ? | 1%
Cc1ccc(Cl)cc1NC(=O)c1nnn(Cc2ccccc2)c1N | · | i | · | 5% | ? | ·
COc1ccc(-c2noc(CSc3nnc(C)n3-c3ccc(C)c(C)c3)n2)c(OC)c1 | · | i | · | -2% | i | ·
COc1cc(/C=C2/SC(=S)N(C)C2=O)ccc1OC(=O)c1ccco1 | -1% | i | 4% | ? | i | 11%
c1ccc(CCn2c(C3CC3)nc3ccccc32)cc1 | 2% | 21µM* | ? | -1%[38.3 µM] | i | -4%
COc1ccc(-c2cc(C3CC3)nc3sc(C#N)c(N)c23)cc1 | 13µM* | i | 3.7µM* | -1% | i | -7%
Cc1nn(Cc2ccccc2)c(Cl)c1C(=O)NCCc1ccccc1 | -2% | i | ? | -1% | i | 0%
CCOC(=O)c1sc(/N=C/c2c(O)ccc3ccccc23)cc1C | -10% | i | 15µM* | 0% | i | ?
Clc1cccc(OCCN2CCN(CCOc3cccc(Cl)c3)CC2)c1 | ? | i | ? | -1% | 16µM* | 0%
COc1cc(CN2CCN(S(=O)(=O)c3ccccc3)CC2)cc(OC)c1OC | 1% | i | 0% | 0% | i | 2%
Cc1cccc2cc(CN(Cc3ccco3)C(=O)Nc3cccc(C#N)c3)c(Cl)nc12 | 3% | 12µM* | 14% | -4%[38.3 µM] | i | -10%
O=C(NC(=S)Nc1ccc(N2CCCCC2)c(Cl)c1)c1ccc2c(c1)OCCO2 | ? | ? | 9.2µM* | 5% | 1.2µM* | 13%
O=c1c2ccccc2nc(/C=C/c2ccc([N+](=O)[O-])cc2)n1CCCO | 3% | 21µM* | 15% | 3% | ? | 3%

Source: PubChem
